Measured values reported in PubChem BioAssay AID1159580 (chemical genetic matrix, 2015).
The whole screen tested about 5,500 compounds, of which about 2,000 (36%) were called active. Inconclusive results (about 18%) are left out. The list shows a part of the results. Values without a mark were called inactive. Cut-off read from the data, not from the text of the source: active = normalized growth mostly below about 0.91 (no sharp cut-off); inconclusive = no clear call, values can overlap the other calls; inactive = mostly above about 0.92.

Assay: chemical genetic growth profiling, strain panel (AID 1159580);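 note: tested at 20 µM; growth read once vehicle control cultures reached saturation at 30 °C; 1 = growth at the plate median or of vehicle wells; lower values mean less growth of the strain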
Details: S. cerevisiae deletion strains, growth OD
[1] = locus YBL105C, strain PKC1, stronger effect = lower value
[2] = locus YBR135W, strain CKS1, stronger effect = lower value
[3] = locus YBR136W, strain MEC1, stronger effect = lower value
[4] = locus YBR160W, strain CDC28, stronger effect = lower value
[5] = locus YDL017W, strain CDC7, stronger effect = lower value
[6] = locus YDL028C, strain MPS1, stronger effect = lower value
[7] = locus YDL108W, strain KIN28, stronger effect = lower value
[8] = locus YDL214C, strain PRR2, stronger effect = lower value
[9] = locus YDR052C, strain DBF4, stronger effect = lower value
[10] = locus YDR226W, strain ADK1, stronger effect = lower value
[11] = locus YDR477W, strain SNF1, stronger effect = lower value
[12] = locus YER123W, strain YCK3, stronger effect = lower value
[13] = locus YER133W, strain GLC7, stronger effect = lower value
[14] = locus YFR003C, strain YPI1, stronger effect = lower value
[15] = locus YFR019W, strain FAB1, stronger effect = lower value
[16] = locus YFR028C, strain CDC14, stronger effect = lower value
[17] = locus YGR040W, strain KSS1, stronger effect = lower value
[18] = locus YGR052W, strain FMP48, stronger effect = lower value
[19] = locus YGR092W, strain DBF2, stronger effect = lower value
[20] = locus YHR030C, strain SLT2, stronger effect = lower value
[21] = locus YHR079C, strain IRE1, stronger effect = lower value
[22] = locus YHR082C, strain KSP1, stronger effect = lower value
[23] = locus YHR205W, strain SCH9, stronger effect = lower value
[24] = locus YIL147C, strain SLN1, stronger effect = lower value
[25] = locus YJL095W, strain BCK1, stronger effect = lower value
[26] = locus YJL128C, strain PBS2, stronger effect = lower value
[27] = locus YJL157C, strain FAR1, stronger effect = lower value
[28] = locus YJR016C, strain ILV3, stronger effect = lower value
[29] = locus YJR066W, strain TOR1 (second series), stronger effect = lower value
[30] = locus YJR066W, strain TOR1, stronger effect = lower value
[31] = locus YKL048C, strain ELM1, stronger effect = lower value
[32] = locus YKL067W, strain YNK1, stronger effect = lower value
[33] = locus YKL101W, strain HSL1, stronger effect = lower value
[34] = locus YKL203C, strain TOR2, stronger effect = lower value
[35] = locus YLR113W, strain HOG1, stronger effect = lower value
[36] = locus YLR133W, strain CKI1, stronger effect = lower value
[37] = locus YLR403W, strain SFP1, stronger effect = lower value
[38] = locus YML070W, strain DAK1, stronger effect = lower value
[39] = locus YMR205C, strain PFK2 (second series), stronger effect = lower value
[40] = locus YNL006W, strain LST8, stronger effect = lower value
[41] = locus YNL020C, strain ARK1, stronger effect = lower value
[42] = locus YNL183C, strain NPR1, stronger effect = lower value
[43] = locus YNL307C, strain MCK1 (second series), stronger effect = lower value
[44] = locus YOL136C, strain PFK27, stronger effect = lower value
[45] = locus YOR061W, strain CKA2, stronger effect = lower value
[46] = locus YOR119C, strain RIO1, stronger effect = lower value
[47] = locus YOR231W, strain MKK1, stronger effect = lower value
[48] = locus YPL031C, strain PHO85, stronger effect = lower value
[49] = locus YPL153C, strain RAD53, stronger effect = lower value
[50] = locus YPL209C, strain IPL1, stronger effect = lower value
[51] = locus YPL256C, strain CLN2, stronger effect = lower value
[52] = locus YPR106W, strain ISR1, stronger effect = lower value
[53] = locus YPR111W, strain DBF20, stronger effect = lower value

In the case of `CC(C)c1ccc(COC(=O)Nc2ccc(CSc3ccc(Cl)cc3)o2)cc1`, the normalized growth (locus YAR019C, strain CDC15, stronger effect = lower value) is reported as 0.99, the normalized growth [1] is reported as 0.992 and the normalized growth [2] is reported as 0.983. The normalized growth [3] was 0.983, the normalized growth [4] was 0.989 and the normalized growth [5] was 0.982. For the same compound, the normalized growth [6] was 0.985, the normalized growth (locus YDL101C, strain DUN1, stronger effect = lower value) was 0.992 and the normalized growth [7] was 0.985. For the same compound, the normalized growth (locus YDL132W, strain cdc53, stronger effect = lower value) was 0.982, the normalized growth [8] was 0.934 and the normalized growth [9] was 0.993. The normalized growth (locus YDR054C, strain cdc34, stronger effect = lower value) was 0.972, the normalized growth [10] was 0.981 and the normalized growth [11] was 0.929. For the same compound, the normalized growth [12] was 0.91, the normalized growth [13] was 0.925 and the normalized growth (locus YFL009W, strain cdc4, stronger effect = lower value) was 0.979. It also gave a normalized growth (locus YFL029C, strain CAK1, stronger effect = lower value) of 0.983, a normalized growth [14] of 0.983 and a normalized growth [15] of 0.935. For the same compound, the normalized growth [16] was 0.988, the normalized growth [17] was 0.923 and the normalized growth [18] was 0.952. The normalized growth [19] was 0.921, the normalized growth [20] was 0.871 and the normalized growth [21] was 0.886. For the same compound, the normalized growth [22] was 0.963, the normalized growth [23] was 0.82 and the normalized growth [24] was 0.983. The normalized growth [25] was 0.855, the normalized growth [26] was 0.954 and the normalized growth [27] was 0.907. It also gave a normalized growth [28] of 0.98, a normalized growth [29] of 0.9 and a normalized growth [30] of 1.01. It also gave a normalized growth [31] of 0.953, a normalized growth [32] of 0.938 and a normalized growth [33] of 0.953. For the same compound, the normalized growth (locus YKL193C, strain SDS22, stronger effect = lower value) was 0.98, the normalized growth [34] was 0.976 and the normalized growth [35] was 0.879. It also gave a normalized growth [36] of 0.928, a normalized growth [37] of 0.893 and a normalized growth [38] of 0.912. It also gave a normalized growth (locus YMR001C, strain CDC5, stronger effect = lower value) of 0.983, a normalized growth [39] of 0.928 and a normalized growth (locus YMR277W, strain FCP1, stronger effect = lower value) of 0.982. It also gave a normalized growth [40] of 0.988, a normalized growth [41] of 0.919 and a normalized growth (locus YNL161W, strain CBK1, stronger effect = lower value) of 0.98. The normalized growth [42] was 0.995, the normalized growth (locus YNL207W, strain RIO2, stronger effect = lower value) was 0.982 and the normalized growth (locus YNL222W, strain SSU72, stronger effect = lower value) was 0.987. The normalized growth [43] was 0.933, the normalized growth (locus YOL078W, strain AVO1, stronger effect = lower value) was 0.981 and the normalized growth [44] was 0.92. The normalized growth [45] was 0.909, the normalized growth [46] was 0.983 and the normalized growth [47] was 0.963. For the same compound, the normalized growth (locus YOR329C, strain SCD5, stronger effect = lower value) was 0.986, the normalized growth [48] was 0.902 and the normalized growth [49] was 0.912. It also gave a normalized growth [50] of 0.988, a normalized growth [51] of 0.923 and a normalized growth (locus YPR025C, strain CCL1, stronger effect = lower value) of 0.989. The normalized growth [52] was 0.983, the normalized growth [53] was 0.983 and the normalized growth (strain NNK1, stronger effect = lower value) was 0.987. The normalized growth (strain TSCII, stronger effect = lower value) was 0.986.
In the case of `N/C(CCSc1ccc(Cl)cc1)=N/OC(=O)Nc1ccc(Cl)cc1`, the normalized growth [1] is reported as 0.986, the normalized growth [2] is reported as 0.984 and the normalized growth [3] is reported as 0.978. The normalized growth [4] was 0.978, the normalized growth [5] was 0.982 and the normalized growth [6] was 0.986. The normalized growth [7] was 0.983, the normalized growth [8] was 0.336 (active) and the normalized growth [9] was 0.982. The normalized growth [10] was 0.983, the normalized growth [11] was 0.273 (active) and the normalized growth [12] was 0.0987 (active). The normalized growth [13] was 0.286 (active), the normalized growth [14] was 0.981 and the normalized growth [15] was 0.108 (active). For the same compound, the normalized growth [16] was 0.986, the normalized growth [17] was 0.247 (active) and the normalized growth [18] was 0.118 (active). The normalized growth [19] was 0.275 (active), the normalized growth [20] was 0.104 (active) and the normalized growth [21] was 0.118 (active). The normalized growth [22] was 0.114 (active), the normalized growth [23] was 0.253 (active) and the normalized growth [24] was 0.986. The normalized growth [25] was 0.111 (active), the normalized growth [26] was 0.944 and the normalized growth [27] was 0.371 (active). For the same compound, the normalized growth [28] was 0.981, the normalized growth [29] was 0.0983 (active) and the normalized growth [30] was 0.114 (active). For the same compound, the normalized growth [31] was 0.346 (active), the normalized growth [32] was 0.377 (active) and the normalized growth [33] was 0.259 (active). For the same compound, the normalized growth [34] was 0.14 (active), the normalized growth [35] was 0.126 (active) and the normalized growth [36] was 0.377 (active). The normalized growth [37] was 0.311 (active), the normalized growth [38] was 0.103 (active) and the normalized growth [39] was 0.345 (active). For the same compound, the normalized growth [40] was 0.697 (active), the normalized growth [41] was 0.375 (active) and the normalized growth [42] was 0.122 (active). For the same compound, the normalized growth [43] was 0.315 (active), the normalized growth [44] was 0.125 (active) and the normalized growth [45] was 0.326 (active). The normalized growth [46] was 0.133 (active), the normalized growth [47] was 0.103 (active) and the normalized growth [48] was 0.142 (active). The normalized growth [49] was 0.0978 (active), the normalized growth (locus YPL204W, strain HRR25, stronger effect = lower value) was 0.105 (active) and the normalized growth [50] was 0.983. The normalized growth [51] was 0.118 (active), the normalized growth [52] was 0.976 and the normalized growth [53] was 0.978.
